# Screens: PubChem BioAssay, National Center for Advancing Translational Sciences (NCATS)
# Cruzain Triton – blocks cruzain activity in presence of Triton detergent; P25779; purified cruzain, Z-FR-AMC fluorescence, 0.01% Triton; Potency, µM, actives largely listed as inhibitors; hit rate 0.43% among 200,000; AID 1478; further: nearly all actives have a fitted effect of over 40% in size
# Target sequence (P25779 123-467 limits assumed): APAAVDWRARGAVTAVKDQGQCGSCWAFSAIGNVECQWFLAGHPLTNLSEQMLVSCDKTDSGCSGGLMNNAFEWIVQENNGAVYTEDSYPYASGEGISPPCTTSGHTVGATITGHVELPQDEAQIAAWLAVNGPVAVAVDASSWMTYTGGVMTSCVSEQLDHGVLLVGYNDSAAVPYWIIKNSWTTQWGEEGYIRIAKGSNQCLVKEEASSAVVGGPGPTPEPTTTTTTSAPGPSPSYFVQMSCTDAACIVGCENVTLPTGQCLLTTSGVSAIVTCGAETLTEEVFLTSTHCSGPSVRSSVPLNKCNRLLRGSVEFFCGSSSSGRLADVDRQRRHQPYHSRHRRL
#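 In this qHTS format, compounds are incubated with 1.5 nM cruzain for 15 min at room temperature before 2 uM Z-FR-AMC is added. Release of AMC is followed at 360/450 nm, and progress is taken as the 60 s fluorescence difference.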
# Cruzain inh noDet – cruzain (T. cruzi) inhibition without detergent; purified cruzain, Z-FR-AMC fluorescence, no detergent; Potency, µM, most hits filed as inhibitors; hit rate 2.3% among 200,000; AID 1476; further: nearly all actives have a fitted effect of over 40% in size
#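 Purified cruzain at 1.5 nM, pre-incubated 15 min with compound at room temperature in 100 mM sodium acetate pH 5.5, 5 mM DTT, 0.00005% Triton X-100. Reaction started with 2 uM Z-FR-AMC; AMC fluorescence increase over 60 s gives rate.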
# A number is an active result; . = inactive; ? = inconclusive. Most compounds without a hit are left out; they make up all but 2.4% or so of the library. The call rests on the fitted dose curve; in most records, active means well fitted curve in the direction sought with a large enough effect; inconclusive means small, poorly fitted or top-dose-only effect, or another doubt; inactive means no such curve, though single readings can be large; an effect the other way counts as inactive or inconclusive.
SMILES,Cruzain Triton,Cruzain inh noDet
CC1=NN(C(N)=S)C(=O)C1N=Nc1ccc(C)cc1C (stereo unspecified),.,?
CCOC(=O)C1CCN(c2c(C(=O)c3ccc(C)cc3)cnc3ccc(F)cc23)CC1,.,.
O=C(O)c1nnsc1-c1ccc(-c2snnc2C(=O)O)cc1,.,.
COc1ccccc1CNC(=O)c1cc2c(=O)n(Cc3cccs3)ccc2nc1C,.,?
O=C1C(Cl)=C(N2CCOCC2)C(=O)N1c1cccc(Cl)c1,13µM,13µM
CC(Sc1nnc(NC(=O)c2cc3ccccc3oc2=O)s1)c1ccccc1 (stereo unspecified),.,12.6µM
Cc1ccc(NC(=O)Cn2cnc3sc(C(=O)NCCN(C)C)c(C)c3c2=O)cc1Cl,.,.
CCCOC(=O)c1ccc(-c2ccc(C=O)o2)cc1,.,.
CNC(=S)N1N=C(c2ccc(C)cc2)CC1c1ccc(Br)cc1 (stereo unspecified),.,2.5µM
CC(C)Oc1ccc(C(=O)N2CCC(c3nc4ccccc4o3)CC2)cc1,.,.
O=C(Nc1ccc(F)c(Cl)c1)N1CCN(C(=O)c2nsc3ccccc23)CC1,.,.
Cc1ccc(-n2c(SCC(=O)N/N=C/c3c(C)nn(-c4ccccc4)c3C)nc3ccccc3c2=O)cc1,.,.
COc1cc(C(=O)O/N=C2\C=CC(=O)C(C)=C2)cc(OC)c1OC,?,.
O=C(CSc1ncc2c(n1)-c1cc(Cl)ccc1N(Cc1ccccc1F)S2(=O)=O)Nc1cccc(C(F)(F)F)c1,.,16µM
Nc1ccc2c(c1)N1CCN=C1S2,.,.
O=C(NNC(=O)c1cc(-c2ccccc2)nc2ccccc12)Nc1cccc(Cl)c1,.,20µM
Cc1ccc(CNc2nc3ccccc3n3nnnc23)cc1,.,31.6µM
COc1ccc(-c2cc(C(=O)Nc3ccn(Cc4ccc(C)cc4)n3)no2)cc1OC,.,.
Cc1cc(C)n(-c2ccc(C(=O)OCn3nnc4ccccc4c3=O)cc2)n1,.,.
Nc1ncnc2c([C@@H]3O[C@@H](CO)[C@H](O)[C@@H]3O)nsc12,.,.
O=C(/C=C/c1ccccc1)Nc1ncn[nH]1,.,.
O=S1(=O)CCN(Cc2cccc(Cl)c2)CC1,.,.
COc1ccc(NC(=O)CC2C(=O)N(c3ccccc3)C(=O)N2CCc2sccc2C)cc1 (stereo unspecified),.,.
N#C[C@H]1[C@H](c2ccccc2)[C@](C#N)(C(=O)c2ccccc2)[C@@H]2C=Cc3ccccc3N21,.,25µM
CCCCC1=CC2=C(OC(C)=O)C(=O)C(C)(OC(=O)c3ccc(Cl)nc3)C(=O)C2=CO1 (stereo unspecified),.,.
SMILES,Cruzain Triton,Cruzain inh noDet
N#CCCCC[N+]12CN3CN(CN(C3)C1)C2,.,.
CCNc1c(NC(=O)c2ccccc2OCC)c(=O)oc2ccccc12,.,.
COc1ccc(/C(N)=N/OC(=O)c2cc(-c3ccccc3)nc3ccccc23)cc1,.,20µM
COc1ccc(C(=O)C2CN(c3ccccc3)CC2c2ccc(Cl)cc2)cc1 (stereo unspecified),.,16µM
Cc1ccc(NC(=O)c2cc(C(=O)c3cc(Cl)ccc3O)cn(-c3ccc(C)cc3)c2=O)cc1,.,5µM
CCN(CC)C(=O)C1=C(C)Nc2nc3ccccc3n2C1c1ccc(Cl)cc1 (stereo unspecified),.,.
Cc1cc(O)c(C(C)(C)C)cc1Sc1cc(C(C)(C)C)c(O)cc1C,.,.
O=S(=O)(NCCc1cn2ccsc2n1)c1ccc(Cl)cc1,.,.
OCCCc1nc2ccccc2n1CCOc1ccccc1,.,.
COc1cccc(CNC(=O)CCn2nc(C)c3c(C)n(-c4ccccc4)nc3c2=O)c1,.,.
COC(=O)CSc1ncc2c(n1)-c1ccccc1N(Cc1ccccc1C)S2(=O)=O,.,13µM
CO[C@@H]1/C=C\O[C@]2(C)Oc3c(C)c(O)c4c(O)c(cc(O)c4c3C2=O)NC(=O)/C(C)=C\C=C/[C@H](C)[C@@H](O)[C@H](C)[C@H](O)C(C)[C@H](OC(C)=O)[C@@H]1C (stereo partly specified),.,?
CCOc1ccc(/C=C/c2nc(C#N)c(NCCCN(C)C)o2)cc1,.,?
C=CCn1c(SCC(=O)Nc2ccccc2OC)nnc1-c1ccco1,.,.
O=C(Nc1cccc(C(F)(F)F)c1)c1ccc2nc(-c3ccco3)c(-c3ccco3)nc2c1,14µM,?
O=C(CSc1nnc(SCc2cccc3ccccc23)s1)c1ccc2c(c1)OCO2,.,25µM
COc1ccc(C(=O)/C=C/c2ccc(N3CCCCC3)c([N+](=O)[O-])c2)cc1,.,.
CN1C(=O)c2ccccc2Sc2ccc(NC(=O)NCc3cccc(Cl)c3)cc21,.,?
Cc1ccc(Nc2sc(C(=O)c3ccccc3)c(N)c2C(=O)NC(C)C)cc1,.,.
CCOC(=O)c1c(NC(=O)C2CCCN(S(=O)(=O)c3ccc(C)cc3)C2)sc2c1CCCC2 (stereo unspecified),.,16µM
C=CCNC(=O)c1cc2c(=O)n3cc(C)ccc3nc2nc1NCC1CCCO1 (stereo unspecified),22µM,?
Cc1ccc(C)c(NC(=O)Cn2cc(C(=O)c3cccs3)c3ccccc32)c1,.,.
c1ccc(C2CC(c3ccccc3)n3c(nc4ccccc43)N2)cc1 (stereo unspecified),.,12.6µM
C=CCNc1oc(/C=C/c2ccccc2)nc1C#N,32µM,?
O=C1C(Cl)=C(N2CCN(Cc3ccccc3)CC2)C(=O)N1c1ccccc1,.,.
SMILES,Cruzain Triton,Cruzain inh noDet
COc1ccc2nc(-c3cccc(N)c3)[nH]c2c1,.,.
CCOC(=O)c1c(-c2ccccc2)oc2cc(Br)c(OCc3ccccc3)cc12,.,.
O=C(Nc1cccc(C(F)(F)F)c1)c1ccc2snnc2c1,.,.
CCNC(=O)[C@H]1O[C@@H](n2cnc3c(N)nc(NCCc4ccc(CCC(=O)O)cc4)nc32)[C@H](O)[C@H]1O,.,.
CCC1CSC(Nc2ccc(C(=O)/C=C/c3ccc(Br)cc3)cc2)=N1 (stereo unspecified),.,25µM
CC(C)n1c(=O)c2c(O)cc(=O)oc2c2ccccc21,.,25µM
Cc1noc(C)c1C(=O)OCC(=O)NC(c1ccccc1)c1ccccc1,.,.
CCOC(=O)c1cc(-c2ccc(OC)cc2)n(CCC(=O)NCc2ccccc2OC)c1C,.,?
COc1ccccc1CNC(=O)c1ccc2c(c1)N(Cc1cccc(Cl)c1)C(=O)c1ccccc1S2(=O)=O,.,?
COc1ccccc1OCC(=O)NCCc1nc2ccccc2[nH]1,16µM,13µM
COc1ccc(-c2cn(/N=C/c3ccc(Cl)cc3Cl)c(N)n2)cc1,.,7.94µM
COc1cccc(-c2nc(-c3ccccc3)[nH]c(=O)c2C#N)c1,.,.
COc1ccc(C(=O)N/N=C/c2sc3ccccc3c2O)cc1,.,.
Cc1cc(C)c(S(=O)(=O)Nc2ccc3c4c(cccc24)CC3)c(C)c1,.,20µM
O=C(Nc1cccc(Cl)c1)c1c(NC(=O)C(F)(F)F)sc2c1CCCC2,25µM,?
O=C(Cn1c(-c2cccs2)cc2cc(F)ccc21)NCCc1ccc(Cl)cc1,.,12.6µM
Fc1ccc2nc(Nc3nc4cc5c(cc4s3)OCO5)sc2c1,.,?
N/C(Cc1ccc(Cl)cc1)=N\OC(=O)c1cccc2ccccc12,.,.
